Experiment [1] is described as follows: ACEA_ER_80hr: ACEA Biosciences xCELLigence Real-Time Cell Analysis on Estrogen Receptor Agonism for Proliferation (AID 2282667; active = hit-call score of the fitted dose curve at least 0.9, where 1 is the maximum). Conditions: T47D proliferation, impedance (xCELLigence), 80 h. In a few lines:
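Real-time electrical impedance tracked growth of the human breast line T47D, with the 80 h post-dosing value used. Dosing spanned eight 1:4 steps down from a 100 uM final top concentration, run in duplicate.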

A short description of experiment [2]: APR_HepG2_CellCycleArrest_24hr: Apredica 24-hour HepG2 Assay for Cell Cycle Arrest (AID 2282905).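 Note: cell cycle arrest scored as ratio of 2N to 4N nuclear DNA content.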 The conditions noted are these: imaging, actives raise or lower the signal. In a few lines: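 Cell cycle arrest is scored from nuclear DNA content measured by high-content imaging of Hoechst 33342-stained HepG2 cells following 24-hour treatment at ten concentrations up to 200 uM, with DMSO as baseline.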

Experiment [3] in a line: APR_HepG2_NuclearSize_24hr: Apredica 24-hour HepG2 Assay for Nuclear Size (AID 2282907). Conditions: high-content imaging, actives raise or lower the signal. The gist of the method: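 Compounds in DMSO (final 0.5%) were added to human HepG2 hepatoma cells at ten concentrations up to 200 uM for 24 hr. Fixed nuclei were stained with Hoechst 33342, and nuclear diameter was quantified from automated images.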

Experiment [4] can be described thus: APR_HepG2_CellLoss_24hr: Apredica 24-hour HepG2 Assay for Cell Loss (AID 2282908).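 For AC50: fit in both directions so a hit may be cell loss or gain.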 The conditions noted are these: high-content imaging. In a few lines:
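Cell number is quantified by fluorescence imaging of Hoechst 33342-stained nuclei following dosing at 0.39–200 uM in 0.5% DMSO. Curves are fitted in both directions from the DMSO baseline.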

Experiment [5] in a line: APR_HepG2_MicrotubuleCSK_24hr: Apredica 24-hour HepG2 Assay for Microtubule CSK Stabilty (AID 2282909). Conditions: HepG2 microtubule cytoskeleton imaging, actives raise or lower the signal. In a few lines: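 Steps: dose HepG2 for 24 h (0.39–200 uM, 0.5% DMSO); fix 30 min in 3.7% formaldehyde at room temperature; permeabilize; stain alpha-tubulin 60 min; image microtubule cytoskeleton at 20x. Signal change fitted in both directions relative to DMSO.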

The nature of experiment [6]: APR_HepG2_MitoticArrest_24hr: Apredica 24-hour HepG2 Assay for Mitotic Arrest (AID 2282910). The conditions noted are these: high-content imaging, actives raise or lower the signal. The gist of the method: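 Compounds are dosed onto HepG2 cells across ten concentrations up to 200 uM for 24 hr. Cells are then fixed in 3.7% formaldehyde, permeabilised, and labelled for phospho-histone H3 and nuclei; images are scored by cell cycle analysis and fitted bidirectionally relative to DMSO.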

Experiment [7] can be described thus: APR_HepG2_MitoMembPot_24hr: Apredica 24-hour HepG2 Assay for Mitochondrial Membrane Potential (AID 2282911). The conditions noted are these: imaging, actives raise or lower the signal. In a few lines: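 Cells are dosed for 24 hr across 0.39 to 200 uM with solvent held at 0.5% DMSO. They are then stained with 250 nM MitoTracker Red CMXRos for 30 min, fixed in 3.7% formaldehyde and imaged.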

Experiment [8] can be described thus: APR_HepG2_MitoMass_24hr: Apredica 24-hour HepG2 Assay for Mitochondrial Mass (AID 2282912). Conditions: high-content imaging, actives raise or lower the signal. The gist of the method: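 The liver line HepG2 was dosed in duplicate across a 0.39–200 uM series, with final DMSO held at 0.5% v/v, and harvested at 24 hr. High-content imaging measured mitochondrial dye staining.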

A short description of experiment [9]: APR_HepG2_p53Act_24hr: Apredica 24-hour HepG2 Assay for p53 Activation (AID 2282913).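 Note: p53 protein immunofluorescence averaged per cell in HepG2 with Hoechst nuclei.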 Conditions: high-content imaging, actives raise or lower the signal. The gist of the method:
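Human HepG2 liver cells; 24 hr cpd treatment, 0.39–200 uM, 0.5% DMSO final. Fixed in 3.7% formaldehyde, permeabilized with 0.5% Triton X-100, stained with anti-p53/Cy5 plus Hoechst 33342. Six images per well at 20x; gain or loss vs DMSO.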

A short description of experiment [10]: APR_HepG2_CellCycleArrest_72hr: Apredica 72-hour HepG2 Assay for Cell Cycle Arrest (AID 2282914). The conditions noted are these: high-content imaging, actives raise or lower the signal. In a few lines:
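Read-out is Hoechst-stained nuclear DNA content measured by automated fluorescence imaging (20x, six images per well), fitted in both directions relative to DMSO. Human HepG2 liver cells received 0.39–200 uM compound for 72 hr at 0.5% v/v DMSO.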

Experiment [11] is described as follows: APR_HepG2_CellLoss_72hr: Apredica 72-hour HepG2 Assay for Cell Loss (AID 2282915). Conditions: high-content imaging. The gist of the method: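 Cell number comes from Hoechst 33342-labelled nuclei, imaged at 20x after 3.7% formaldehyde fixation. Dosing was 0.39–200 uM, ten concentrations in duplicate, 0.5% DMSO final, for 72 h. Bidirectional fit relative to DMSO baseline.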

Experiment [12] can be described thus: APR_HepG2_P-H2AX_72hr: Apredica 72-hour HepG2 Assay for H2AX Phosphorylation (AID 2282916).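 Note: phospho-histone H2A.x immunostain intensity per cell marking DNA damage.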 Conditions: imaging, actives raise or lower the signal. In a few lines:
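Following 72 hr treatment with 0.39–200 uM compound, HepG2 cells were formaldehyde-fixed, permeabilized and stained for phospho-H2A.x; signal was measured by high-content imaging and fitted bidirectionally against DMSO controls.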

Experiment [13] is described as follows: APR_HepG2_MitoMembPot_72hr: Apredica 72-hour HepG2 Assay for Mitochondrial Membrane Potential (AID 2282917). The conditions noted are these: imaging, actives raise or lower the signal. The gist of the method: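 Membrane potential read by MitoTracker Red CMXRos (250 nM, 30 min, pre-fixation) fluorescence imaging of HepG2 after 72 hr exposure. Ten concentrations, 0.39–200 uM, duplicate wells, 0.5% DMSO; fitted in both directions against DMSO baseline.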

The nature of experiment [14]: APR_HepG2_MitoticArrest_72hr: Apredica 72-hour HepG2 Assay for Mitotic Arrest (AID 2282918). Conditions: high-content imaging, actives raise or lower the signal. In a few lines: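 Read-out is phospho-histone H3 immunofluorescence with Hoechst nuclear segmentation, imaged at 20x. Human HepG2 liver cells received ten concentrations (0.39–200 uM, final DMSO 0.5% v/v) for 72 hr before fixation. Gain or loss of signal was fitted relative to DMSO.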

Experiment [15] in a line: APR_HepG2_MicrotubuleCSK_72hr: Apredica 72-hour HepG2 Assay for Microtubule CSK Stabilty (AID 2282919). Conditions: HepG2 microtubule cytoskeleton, high-content imaging, actives raise or lower the signal. In a few lines:
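Read-out is tubulin fluorescence intensity from high-content imaging of HepG2 cells, with nuclei identified by Hoechst 33342. Treatment lasts 72 h at 0.39–200 uM, and curves are fitted bidirectionally against the DMSO negative control.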

Experiment [16] in a line: APR_HepG2_P-H2AX_24hr: Apredica 24-hour HepG2 Assay for H2AX Phosphorylation (AID 2282920). Conditions: high-content imaging, actives raise or lower the signal. The gist of the method:
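HepG2, 24 hr, cpd 0.39–200 uM (10 conc, duplicate), DMSO 0.5% v/v final. Fix 3.7% formaldehyde, Triton X-100 permeabilize, anti-phospho-H2A.x 1:200 + Hoechst 2 ug/mL. Imaged, bidirectional fit vs DMSO.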

A short description of experiment [17]: APR_HepG2_StressKinase_72hr: Apredica 72-hour HepG2 Assay for Stress Kinase (AID 2282921). Conditions: HepG2 stress kinase (phospho-c-Jun) imaging, actives raise or lower the signal. The gist of the method: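 Fluorescence intensity of Cy3-tagged anti-phospho-c-Jun antibody, quantified per cell from Hoechst-defined nuclei across six images per well, served as the read-out following 72 h exposure (0.39–200 uM, 0.5% v/v DMSO).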

A short description of experiment [18]: APR_HepG2_StressKinase_24hr: Apredica 24-hour HepG2 Assay for Stress Kinase (AID 2282922). Conditions: HepG2 stress kinase (phospho-c-Jun) imaging, actives raise or lower the signal. The gist of the method:
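HepG2, 24 hr dosing, 0.39–200 uM in duplicate, 0.5% DMSO; formaldehyde fix (3.7%), 0.5% Triton X-100; anti-phospho-c-Jun + Cy3 secondary, Hoechst counterstain; ArrayScan imaging; bidirectional curve fit vs DMSO baseline.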

A short description of experiment [19]: APR_HepG2_p53Act_72hr: Apredica 72-hour HepG2 Assay for p53 Activation (AID 2282923).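 Note: average cellular p53 protein immunofluorescence intensity in HepG2 cells.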 The conditions noted are these: high-content imaging, actives raise or lower the signal. The gist of the method: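 HepG2 monolayers receive test compounds in duplicate at ten concentrations (0.39 through 200 uM) for 72 hr. They are then formaldehyde-fixed, antibody-labelled for p53, Hoechst-stained and imaged, with activity fitted bidirectionally versus DMSO.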

Experiment [20] is described as follows: APR_HepG2_MitoMass_72hr: Apredica 72-hour HepG2 Assay for Mitochondrial Mass (AID 2282924).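 Note: MitoTracker Red CMXRos stain intensity per cell imaged as mitochondrial mass.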 Conditions: high-content imaging, actives raise or lower the signal. The gist of the method: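 HepG2, 72 hr cmpd, 10 conc 0.39–200 uM in dup, DMSO 0.5% v/v. MitoTracker Red CMXRos 250 nM 30 min pre-fix; formaldehyde 3.7% fix 30 min RT. HCS imaging, gain/loss fit vs DMSO.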

SMILES strings stand for the structures. Inconclusive results are not listed. Some compounds were tested as several samples or in several runs, with calls that do not always agree. Active and inactive are the calls of the source. Rule for the calls, unless noted: active = hit-call score of the fitted dose curve at least 0.9, where 1 is the maximum; inactive = score below 0.9.

The record followed here is PubChem BioAssay (EPA / NIEHS).

For `OC1CCCCC1`, the call in experiment [1], in [2], in [3], in experiment [4], in [5] and in experiment [6] was inactive. For the same compound, the compound was called inactive in experiment [7], in [8], in [9], in experiment [10], in experiment [11] and in experiment [12]. The compound was called inactive in [13], in experiment [14], in experiment [15], in experiment [16], in experiment [17] and in experiment [18]. Also, the result in experiment [19] and in experiment [20] was inactive.
Consider `NCC(F)(F)C(F)(F)C(F)(F)C(F)(F)C(F)(F)C(F)(F)C(F)(F)F`, for which, in experiment [1], the result was inactive.
On to `CC1=C(/C=C/C(C)=C/C=C/C(C)=C/C(=O)O)C(C)(C)CCC1`, for which the AC50 is 0.00133 µM (active) in experiment [1]; 114 µM (active) in [3]; 103 µM (active) in experiment [4]; 109 µM (active) in experiment [6]; 83.2 µM (active) in [7]; 92.6 µM (active) in experiment [8]. Also, the results for the AC50 in experiment [11], in experiment [16] and in [20] were 62 µM (active), 86.8 µM (active) and 79.9 µM (active), respectively. Besides, the result in [2], in experiment [5], in [9], in experiment [10], in experiment [12] and in experiment [13] was inactive. Moreover, the result in experiment [14], in experiment [15], in experiment [17], in experiment [18] and in experiment [19] was inactive.
Turning to `CCCCC(CC)COC(=O)CCCCC(=O)OCc1ccccc1` (stereo not drawn), the call in experiment [1], in experiment [2], in experiment [3], in experiment [4], in experiment [5] and in [6] was inactive. The call in [7], in experiment [8], in [9], in [10], in [11] and in experiment [12] was inactive. Also, the compound was called inactive in experiment [13], in experiment [14], in [15], in [16], in experiment [17] and in experiment [18]. Also, the call in experiment [19] and in experiment [20] was inactive.
For the compound `O=C1OC2(c3ccccc31)c1cc(Br)c(O)c(Br)c1Oc1c2cc(Br)c(O)c1Br`, in experiment [1], the AC50 was 20.5 µM (active) and the result was inactive.
As to `CCCCCCCCCCCCCCCS(=O)(=O)Oc1ccccc1`, the compound was called inactive in [1], in experiment [2], in experiment [3], in [4], in experiment [5] and in experiment [6]. The compound was called inactive in [7], in experiment [8], in experiment [9], in experiment [10], in experiment [11] and in experiment [12]. Besides, the call in experiment [13], in [14], in experiment [15], in experiment [16], in experiment [17] and in [18] was inactive. The outcome in experiment [19] and in [20] was inactive.
As for `CC(C)(C)CC(C)(C)c1ccc(O)c(-n2nc3ccccc3n2)c1`, the call in [1], in experiment [3], in experiment [5], in experiment [8], in experiment [13] and in experiment [17] was inactive. In addition, the call in [18] was inactive. Moreover, the AC50 in experiment [2] is 36.9 µM (active); in experiment [4] it was 57.1 µM (active); in [6] it was 48.9 µM (active); in [7], 50.6 µM (active); in experiment [9] it was 62.6 µM (active); in experiment [10], 26.2 µM (active). Also, the AC50 in [11] was 65.5 µM (active); in experiment [12], 61.7 µM (active); in experiment [14] it was 35.6 µM (active); in experiment [15] it was 47.9 µM (active); in [16], 78.4 µM (active); in [19], 19 µM (active). Further, in [20], the AC50 is 42.8 µM (active).
